Measurements from PubChem BioAssay AID1159580 (chemical genetic matrix, 2015).
Out of some 5,500 compounds screened, about 2,000 (36%) were called active. Not shown: some 18% with an inconclusive outcome. Rule as the data show it: active = normalized growth mostly below about 0.91 (no sharp cut-off); inconclusive = no clear call, values can overlap the other calls; inactive = mostly above about 0.92. The list shows a part of the results.

Assay: chemical genetic growth profiling, strain panel (AID 1159580);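 also: tested at 20 µM; growth read once vehicle control cultures reached saturation at 30 °C; 1 = growth at the plate median or of vehicle wells; lower values mean less growth of the strain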
Details: growth OD
[1] = S. cerevisiae deletion strains, locus YAL013W, strain DEP1, active compounds read low
[2] = S. cerevisiae deletion strains, locus YBR229C, strain ROT2, active compounds read low
[3] = S. cerevisiae deletion strains, locus YCL061C, strain MRC1, active compounds read low
[4] = S. cerevisiae deletion strains, locus YDL101C, strain DUN1, active compounds read low
[5] = S. cerevisiae deletion strains, locus YDR150W, strain NUM1, active compounds read low
[6] = S. cerevisiae deletion strains, locus YEL061C, strain CIN8, active compounds read low
[7] = S. cerevisiae deletion strains, locus YGR078C, strain PAC10, active compounds read low
[8] = S. cerevisiae deletion strains, locus YGR229C, strain SMI1, active compounds read low
[9] = S. cerevisiae deletion strains, locus YHR030C, strain SLT2, active compounds read low
[10] = S. cerevisiae deletion strains, locus YHR087W, strain rtc3, active compounds read low
[11] = S. cerevisiae deletion strains, locus YJL187C, strain SWE1, active compounds read low
[12] = S. cerevisiae deletion strains, locus YJR043C, strain POL32, active compounds read low
[13] = S. cerevisiae deletion strains, locus YJR075W, strain HOC1, active compounds read low
[14] = S. cerevisiae deletion strains, locus YKL190W, strain CNB1, active compounds read low
[15] = S. cerevisiae deletion strains, locus YLR039C, strain RIC1, active compounds read low
[16] = S. cerevisiae deletion strains, locus YLR058C, strain SHM2 (second series), active compounds read low
[17] = S. cerevisiae deletion strains, locus YLR085C, strain ARP6, active compounds read low
[18] = S. cerevisiae deletion strains, locus YLR262C, strain YPT6, active compounds read low
[19] = S. cerevisiae deletion strains, locus YML094W, strain GIM5, active compounds read low
[20] = S. cerevisiae deletion strains, locus YMR219W, strain ESC1, active compounds read low
[21] = S. cerevisiae deletion strains, locus YMR263W, strain SAP30, active compounds read low
[22] = S. cerevisiae deletion strains, locus YNL153C, strain GIM3, active compounds read low
[23] = S. cerevisiae deletion strains, locus YNL298W, strain CLA4 (second series), active compounds read low
[24] = S. cerevisiae deletion strains, locus YNL322C, strain KRE1, active compounds read low
[25] = S. cerevisiae deletion strains, locus YNR030W, strain Alg12, active compounds read low
[26] = S. cerevisiae deletion strains, locus YPL055C, strain LGE1, active compounds read low
[27] = S. cerevisiae deletion strains, locus YPL241C, strain CIN2, active compounds read low
[28] = S. cerevisiae deletion strains, locus YPR135W, strain CTF4, active compounds read low
[29] = S. cerevisiae deletion strains, locus YNL128W, strain TEP1, active compounds read low
[30] = S. cerevisiae deletion strains, locus YMR307W, strain GAS1, active compounds read low

Measured: normalized growth

CCO/C=C1\SC(=S)N(CCc2ccccc2)C1=O
inactive: [1] 0.969 | [4] 0.973 | [5] 0.986 | [12] 0.961 | [19] 0.882 | [21] 0.962 | [22] 0.936 | [25] 0.929 | [26] 0.975 | [27] 0.969
active: [2] 0.898 | [3] 0.882 | [6] 0.66 | [7] 0.919 | [8] 0.893 | [9] 0.149 | [10] 0.847 | [11] 0.897 | [13] 0.843 | [14] 0.736 | [15] 0.166 | [16] 0.898 | [17] 0.181 | [18] 0.193 | [20] 0.906 | [23] 0.561 | [24] 0.926 | [28] 0.305

Cc1ccc(OS(=O)(=O)c2ccc(C#N)cc2)c(Br)c1
inactive: [1] 0.954 | [2] 1 | [4] 0.954 | [5] 0.973 | [6] 0.934 | [7] 0.976 | [11] 1.02 | [12] 0.979 | [13] 0.953 | [16] 0.997 | [17] 0.784 | [19] 0.957 | [20] 0.985 | [21] 0.966 | [29] 0.969 | [22] 0.96 | [23] 0.881 | [24] 0.981 | [25] 0.918 | S. cerevisiae deletion strains, locus YOL006C, strain TOP1, active compounds read low 0.765 | [26] 0.936 | [27] 0.927
active: [9] 0.62 | [15] 0.712 | [18] 0.796 | [28] 0.628 | S. cerevisiae strains, strain wild type, active compounds read low 0.907

COc1ccc(OC)c(S(=O)(=O)Oc2ccc(C#N)cc2)c1
inactive: [1] 0.997 | [2] 0.994 | [3] 1.02 | [4] 0.984 | S. cerevisiae deletion strains, locus YDL134C, strain PPH21, active compounds read low 1.01 | [5] 0.98 | [6] 0.956 | [7] 0.994 | [8] 0.968 | [9] 0.937 | [10] 0.968 | [12] 0.981 | [13] 1 | [15] 1.09 | [16] 0.992 | [17] 0.93 | [18] 1.09 | [19] 0.981 | [20] 1.01 | [21] 0.992 | [29] 1 | [22] 0.977 | [23] 0.972 | [24] 1 | [25] 0.973 | [26] 0.961 | [27] 0.987 | [28] 0.924

COc1ccc(OC)c(S(=O)(=O)Nc2ccc(C#N)cc2)c1
inactive: [1] 0.978 | [2] 1.01 | [4] 1 | [5] 0.998 | [6] 1.02 | [7] 1.02 | [8] 1 | [9] 1.01 | [10] 1.01 | [11] 1 | [12] 0.989 | [13] 1.01 | [14] 0.996 | [15] 0.993 | [16] 1 | [17] 1.04 | [18] 0.953 | [19] 1.03 | [20] 1 | [21] 0.997 | [30] 1.05 | [22] 0.998 | [23] 1 | [24] 0.993 | [25] 1.02 | [26] 1.02 | [27] 1.02 | [28] 0.951

NNC(N)=O
inactive: [1] 1.03 | S. cerevisiae deletion strains, locus YAL040C, strain CLN3, active compounds read low 1.01 | S. cerevisiae deletion strains, locus YCL061C, strain MRC1 (second series), active compounds read low 1.01 | S. cerevisiae deletion strains, locus YDR363W, strain ESC2, active compounds read low 1.02 | S. cerevisiae deletion strains, locus YER002W, strain NOP16, active compounds read low 1.01 | [8] 1.03 | [13] 1.02 | [30] 0.998 | S. cerevisiae deletion strains, locus YNL175C, strain NOP13, active compounds read low 1.01 | S. cerevisiae deletion strains, locus YNL197C, strain WHI3, active compounds read low 1 | S. cerevisiae deletion strains, locus YNL224C, strain SQS1, active compounds read low 1 | [24] 1.03 | S. cerevisiae deletion strains, locus YOR083W, strain WHI5 (second series), active compounds read low 1 | [26] 1.05
